# Screening data (PubChem)
# An excerpt weighted towards active compounds, which were near 12% of everything screened.
# Sfp inh: qHTS Assay for Inhibitors of Bacillus subtilis Sfp phosphopantetheinyl transferase (PPTase); Biochemical Sfp PPTase activity, qHTS; Potency, µM, hits mostly inhibitors; 310,000 tested, 3.5% active; AID 1490, 2009;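 note: the enzyme is Sfp with the accession as filed and its product quenches rhodamine fluorescence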
#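 Fluorescence-quenching assay with 15 nM Sfp, 5 uM rhodamine-CoA and 12.5 uM BHQ-2-labelled ybbR peptide in pH 7.6 Hepes/MgCl2 buffer. Enzyme was pre-incubated with compound for 15 min at room temperature. Rate was taken from the 30-min fluorescence change (525/598 nm).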
# G9a inh: qHTS Assay for Inhibitors of Histone Lysine Methyltransferase G9a; Histone-lysine N-methyltransferase EHMT2 (Homo sapiens), Q96KQ7; 350,000 tested, 8.8% active; G9a H3K9 monomethylation, AlphaScreen, 2 h; Potency, µM (series often up to 102 µM), usual class: inhibitors; note: nearly all actives have a fitted effect of over 75% in size
# Target sequence (Q96KQ7 913-1193 limits assumed): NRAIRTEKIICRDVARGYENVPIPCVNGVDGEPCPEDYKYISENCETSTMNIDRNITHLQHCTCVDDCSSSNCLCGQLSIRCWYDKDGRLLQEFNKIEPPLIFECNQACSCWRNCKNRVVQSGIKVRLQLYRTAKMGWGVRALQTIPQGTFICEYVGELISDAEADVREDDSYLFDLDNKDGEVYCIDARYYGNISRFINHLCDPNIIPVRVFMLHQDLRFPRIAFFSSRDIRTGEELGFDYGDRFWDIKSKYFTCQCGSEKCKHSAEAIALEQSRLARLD
#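 AlphaScreen detection with an anti-monomethyl H3K9 antibody quantified product after a 2 h room-temperature reaction containing 500 nM biotinylated H3K9 peptide, 20 µM SAM and 20 nM enzyme, which had been preincubated 15 min with compound.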
# TDP1 inh: qHTS Assay for Inhibitors of Tyrosyl-DNA Phosphodiesterase (TDP1); recombinant TDP1, AlphaScreen DNA substrate cleavage; Potency, µM (doses to about 130 µM), actives largely listed as inhibitors; 350,000 tested, 0.28% active; note: nearly all actives have a fitted effect of over 40% in size
#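 Tdp1 1 nM final; 15 min RT w/ cpd; substrate 15 nM, 5 min; beads 10 ug/ml, 10 min; AlphaScreen read. Neg ctrl: no enzyme.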
# JMJD2A Tudor inh: qHTS Assay for Inhibitors of JMJD2A-Tudor Domain. AlphaScreen JMJD2A-Tudor / H3K4me3 peptide binding. 390,000 tested, 4.4% active. AID 504339, 2011. Potency, µM (highest dose often 114 µM), actives largely listed as inhibitors. Lysine-specific demethylase 4A (Homo sapiens), O75164; note: nearly all actives have a fitted effect of over 50% in size
# HP1b chromo inh: HTS for Inhibitors of HP1-beta Chromodomain Interactions with Methylated Histone Tails. AlphaScreen HP1-beta / biotin-H3K9me3 peptide binding. Potency, µM (highest dose often 114 µM), actives largely listed as inhibitors. 390,000 tested, 0.56% active. AID 540317, 2011; note: nearly all actives have a fitted effect of over 70% in size
# Target sequence (P83916 whole entry, looked up): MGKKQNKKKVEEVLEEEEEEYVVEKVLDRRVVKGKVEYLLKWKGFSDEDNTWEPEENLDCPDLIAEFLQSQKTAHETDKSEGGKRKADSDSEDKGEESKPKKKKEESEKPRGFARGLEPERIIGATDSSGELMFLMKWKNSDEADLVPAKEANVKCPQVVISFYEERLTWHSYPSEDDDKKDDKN
#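 HP1-beta protein (50 nM final) preincubated 30 min at room temperature with biotinylated H3(1-18)K9me3 peptide (50 nM) in PBS pH 7.4, 0.01% Tween-20, then compound added for 30 min. AlphaScreen streptavidin donor/nickel chelate acceptor beads (10 ug/mL final), 30 min dark, luminescence read.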
# BAZ2B inh: qHTS Assay for Inhibitors of BAZ2B; AlphaScreen BAZ2B-H3K14Ac peptide displacement; Potency, µM (series often up to 114 µM), hits mostly inhibitors; AID 504333, 2011; Bromodomain adjacent to zinc finger domain protein 2B (Homo sapiens), Q9UIF8; 360,000 tested, 4.4% active; note: nearly all actives have a fitted effect of over 60% in size
#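 In this displacement format the biotinylated H3(5-23) peptide acetylated at Lys14 serves as ligand at 50 nM, with BAZ2B at 50 nM in PBS pH 7.4 containing 0.01% Tween-20. Donor and acceptor beads are 10 ug/mL final.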
# Hits are given with their value; – = inactive; ? = inconclusive; · = not tested or not shown; [ ] = dose if it differs, or a comment. Calls come from the whole dose curve; as a rule, active = well fitted curve in the direction sought with a large enough effect; inconclusive = small, poorly fitted or top-dose-only effect, or another doubt; inactive = no such curve, though single readings can be large; an effect the other way counts as inactive or inconclusive.
SMILES,Sfp inh,G9a inh,TDP1 inh,JMJD2A Tudor inh,HP1b chromo inh,BAZ2B inh
CC(=O)C1=C(c2cccc([N+](=O)[O-])c2)N(C(C)=O)n2c(C)nnc2S1,–,10µM,–,–,–,?
CCOC(=O)C(=NCC1CCCO1)NNc1cc(Cl)ccc1Cl (stereo not given),–,35.5µM,–,?,–,?
COc1ccc([C@H]2CC(=O)C=C(c3ccc(C)c(F)c3)C2)cc1,·,–[2.33 µM],–,–,–,–
CCCOc1ccc(C(=O)CCN2CCN(C(=O)OCC)CC2)cc1,–,10µM,–,–,–,–
COc1ccc(Nc2nnc(SCC(=O)N3CCCC3)s2)cc1,–,35µM,–,–,–,–
COc1ccc(C(=O)NC(=S)N2CCC(C)CC2)cc1Br,–,–,–,?,–,?
O=C(O)/C(=C/c1ccco1)NC(=O)c1ccc(Br)o1,–,44.7µM,·,–,–,–
O=C(Nc1csnn1)OCc1ccccc1,·,·,·,–,–,·
Cc1cc(/C=N/NC(=O)c2cccc(N(C)C)c2)c(C)n1-c1cc(C(=O)O)cc(C(=O)O)c1,–,11µM,·,40µM,32µM,·
COc1ccc(CC(N)C(=O)N[C@H]2[C@@H](O)[C@H](n3cnc4c(N(C)C)ncnc43)O[C@@H]2CO)cc1 (stereo not given in full),–,–,–,·,·,·
Cn1c(CC(=O)Nc2ccccc2)n[nH]c1=S,–,–,–,5.01µM,–,–
O=C(O)CCc1ccc(-c2ccccc2)n1-c1cccc(C(=O)O)c1,71µM,–[2.33 µM],·,?,–,?
Cc1cc(C)c([N+](=O)[O-])cc1-c1ccc(/C=N/c2c(-c3ccco3)nc3ccccn23)o1,?,–[0.501 µM],–,6.3µM,?,10µM
Cc1nn(-c2ccccc2)c2sc(-c3n[nH]c(=S)o3)cc12,–,?,–,–,–,?
O=c1c(-c2c(O)cc(O)c3c(=O)cc(-c4ccc(O)cc4)oc23)c(-c2ccc(O)cc2)oc2cc(O)cc(O)c12,?,?,·,50µM,–,28µM
CCCCN(C)CCn1c(=S)[nH]c2ccc(N3CCOCC3)cc2c1=O,–,?,–,28µM,–,–
CCCn1c(=O)n(C)c(=O)c2c(SCC(=O)NCc3ccco3)nc(C3CC3)nc21,–,–,–,79µM,–,–
N=C1C2=C3Sc4ccccc4N3CCCC2=NN1c1cccc(S(=O)(=O)O)c1,89.1µM,?,–,–,–,?
Cc1cc(C)n2nc(SCC(=O)Nc3c(C)n(C)n(-c4ccccc4)c3=O)nc2n1,–,44.7µM,–,–,–,?
CC1(C)C(/C=C/C=C/C=C/C=C2\N(CCCCS(=O)(=O)O)c3ccc4ccccc4c3C2(C)C)=[N+](CCCCS(=O)(=O)[O-])c2ccc3ccccc3c21,50.1µM,?,·,6.31µM,?,·
COc1ccccc1Nc1nc(N)nc(CCl)n1,–,·,·,–,–,–
CCOc1ccc(/C=C2\SC(=S)NC2=O)cc1OC,–,13µM,–,–,–,?
CCc1ccc(NS(=O)(=O)c2ccc3[nH]cc(C(=O)N(C)Cc4ccco4)c(=O)c3c2)cc1,–,89.1µM,·,–,–,?
O=C(CN1C(=O)CCc2cc(S(=O)(=O)N3CCOCC3)ccc21)Nc1cccc(C(F)(F)F)c1,·,–,–,–,–,–
Cc1ccc(S(=O)(=O)Nc2c(Cl)c(Cl)c(O)c3ccccc23)cc1,44.7µM,1.26µM,–,·,·,44.7µM
SMILES,Sfp inh,G9a inh,TDP1 inh,JMJD2A Tudor inh,HP1b chromo inh,BAZ2B inh
O=P(O)(O)CP(=O)(O)O,–,7.1µM,–,·,·,50µM
O=C1CCC(C(=O)NCc2ccc3c(c2)OCO3)N1 (stereo not given),–,–,–,–,–,–
CCCCNS(=O)(=O)c1ccc2nc(SCC(=O)Nc3ccccc3)[nH]c2c1,–,?,–,–,–,–
COC(=O)c1cc(O)cc(OC)c1C(=O)c1c(O)cc(C)cc1O,–,–[12.7 µM],·,?,–,–
COc1ccc(C(CCN2CCCC2)c2c(OC)cc(OC)c3c(-c4ccccc4)cc(=O)oc23)cc1 (stereo not given),–,–[12.7 µM],–,?,–,–
CC1=C(C(=O)NCc2cccc(F)c2)C2(CCCCC2)OC1=O,·,–,–,–,–,–
CC1CCCN(c2ncnc3c2cnn3-c2ccccc2)C1 (stereo not given),89µM,–,·,–,–,–
COc1ccc(Cc2nnc(N)s2)cc1,?,?,–,–,–,–
COc1cc(OC)c2c(-c3ccccc3)cc(=O)oc2c1C(CC(=O)N1CCOCC1)c1ccc(N(C)C)cc1 (stereo not given),–,–[12.7 µM],–,31.6µM,?,35.5µM
Cc1ccc(C)c(OCC(=O)Nc2ccc(N3CCOCC3)cc2)c1,–,32µM,–,?,–,?
COc1ccc(N=C2SCC(=O)N2c2ccc(OC)cc2)cc1,–,–,–,–,–,–
O=C(Nc1ncc2c(n1)-c1ccccc1CC2)c1ccc(Cl)cc1,–,–[0.0925 µM],–,?,–,–
Cc1[nH]n(-c2ccccc2)c(=O)c1N=Nc1cccc([N+](=O)[O-])c1,–,·,·,?,–,?
COc1ccc(NC(=O)[C@@H](NS(=O)(=O)c2cccc(Cl)c2)C(C)C)cc1S(=O)(=O)N1CCOCC1,·,·,–,–,–,·
COC(=O)[C@@]1(Cc2ccccc2)[C@H]2c3cc(C(=O)N(C)C)n(CCF)c3C[C@H]2CN1C(=O)c1ccccc1,–,·,–,·,·,·
CC(=O)CSc1nc2c(c(=O)[nH]c(=O)n2C)n1Cc1cccc(Br)c1,44.7µM,22.4µM,·,–,–,–
CN(C)c1nc(NCc2ccccc2)nc(N/N=C/c2ccc(Br)cc2)n1,–,–,–,–,–,–
COc1ccc(C(=O)C2CCCN(C(=O)CSC)C2)cc1OC (stereo not given),–,70.8µM,·,–,–,–
O=C1c2ccccc2C(=O)c2c1cccc2N(CCO)CCO,–,45µM,·,?,?,50µM
